Hits are enriched below; roughly 19% of the tested compounds scored in any of these assays.
TGFb SMAD3 inh: blocks TGF-b signaling | hit rate 1.2% among 410,000 | HepG2 CAGA-GFP TGF-b/SMAD3 reporter, GFP fluorescence, 18 h; TGF-beta stimulated, 500 pg/mL final | AID 588855 | Potency, µM (top dose mostly 46.1 µM), without a hit: top-dose activity, negative = inhibition, most hits filed as inhibitors; note: potency is the fitted concentration of half-maximal effect; % is set by controls: 0 for no effect and ±100 for the full control effect; nearly all actives have a fitted effect of over 65% in size
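GFP signal (ex488/em500-530) from TGF-beta-stimulated HEPG2 CAGA-GFP cells, 500 pg/mL final, 18 h at 37 degrees C in DMEM plus 1% FBS, normalized to unstimulated and DMSO-stimulated controls.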
DT40 TDP1 CPT: growth inhibition of DT40 Tdp1-/-;hTDP1 cells with camptothecin (screen for TDP1 inhibitors); Potency, µM (doses to about 46.2 µM), for inactives: top-dose activity change, negative = growth inhibition, usual class: inhibitors; hit rate 12% among 420,000; AID 686979; chicken DT40 Tdp1-/-;hTDP1 cells + 20 nM CPT, ATP luminescence, 48 h; note: potency is the fitted concentration of half-maximal effect; % is set by controls: 0 for no effect and ±100 for the full control effect; nearly all actives have a fitted effect of over 55% in size
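Chicken DT40 Tdp1-/- cells complemented with human TDP1, 400 cells/well, exposed to compounds plus 20 nM camptothecin for at least 48 h at 37 C; viability read as ATP content by CellTiter-Glo luminescence.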
DT40 TDP1 no CPT: qHTS for Inhibitors of human tyrosyl-DNA phosphodiesterase 1 (TDP1): qHTS in cells in absence of CPT; DT40 Tdp1-/- hTDP1 cells, no CPT, ATP luminescence, 48 h; Potency, µM (titrated, usually from 46.2 µM), inactives show at the highest dose activity change, negative = growth inhibition, hits mostly inhibitors; hit rate 15% among 420,000; note: potency is the fitted concentration of half-maximal effect; % is set by controls: 0 for no effect and ±100 for the full control effect; nearly all actives have a fitted effect of over 55% in size
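Camptothecin absent (DMSO only). Human TDP1-complemented DT40 knockout cells, 400 cells/well, 37 °C for minimum 48 hr; ATP measured via CellTiter-Glo, 30 min dark incubation, luminescence.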
TDP1 block: blocks human tyrosyl-DNA phosphodiesterase 1; Q9NUW8; recombinant TDP1, AlphaScreen DNA substrate cleavage; Potency, µM (highest dose often 130 µM), for inactives: at the top dose activity change, negative = inhibition, hits mostly inhibitors; hit rate 0.28% among 350,000; AID 485290; note: potency is the fitted concentration of half-maximal effect; % is set by controls: 0 for no effect and ±100 for the full control effect; nearly all actives have a fitted effect of over 40% in size
Target sequence (Q9NUW8 whole entry, looked up): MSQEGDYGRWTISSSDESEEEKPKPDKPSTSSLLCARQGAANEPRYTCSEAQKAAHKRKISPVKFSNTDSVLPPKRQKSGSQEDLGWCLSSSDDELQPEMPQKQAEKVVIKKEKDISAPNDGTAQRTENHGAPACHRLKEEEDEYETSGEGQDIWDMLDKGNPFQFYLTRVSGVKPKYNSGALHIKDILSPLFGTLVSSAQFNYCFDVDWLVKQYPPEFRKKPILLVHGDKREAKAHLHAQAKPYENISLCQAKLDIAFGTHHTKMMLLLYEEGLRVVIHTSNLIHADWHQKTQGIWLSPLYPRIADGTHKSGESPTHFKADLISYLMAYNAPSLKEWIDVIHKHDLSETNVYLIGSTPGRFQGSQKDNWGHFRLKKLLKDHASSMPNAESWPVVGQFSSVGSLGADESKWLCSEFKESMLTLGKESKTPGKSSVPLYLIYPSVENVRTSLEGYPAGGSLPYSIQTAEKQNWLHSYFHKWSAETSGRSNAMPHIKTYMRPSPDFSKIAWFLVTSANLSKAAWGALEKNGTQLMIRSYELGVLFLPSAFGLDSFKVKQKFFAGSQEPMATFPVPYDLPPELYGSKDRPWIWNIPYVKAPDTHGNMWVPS
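Compounds were preincubated with Tdp1 (1 nM final) for 15 min at room temperature before substrate (15 nM final) started a 5 min reaction; beads (10 ug/ml final) were then added for 10 min before AlphaScreen detection.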
HepG2 viability: HepG2 cytotoxicity, counter-screen for TGF-b inhibitors; AID 588856; HepG2 CAGA-GFP viability, ATP luminescence, 18 h; hit rate 0.76% among 410,000; Potency, µM (doses to about 46.1 µM), without a hit: at the highest dose activity change, negative = cytotoxicity, most hits filed as cytotoxic; note: potency is the fitted concentration of half-maximal effect
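CellTiter-Glo luminescence gave cytotoxicity after 18 hours at 37 degrees C. The cells were HepG2 CAGA-GFP in 1% FBS DMEM, stimulated with 500 pg/mL TGF-beta after compound addition. %Activity was normalised to no-cell wells (complete cell-killing) and DMSO (no toxicity), and curves were fitted and classified.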
IL1B secr inh: inhibitors of inflammasome signaling (IL-1 beta secretion); THP-1 LPS/ATP IL-1B secretion, AlphaLISA, 16 h; hits give low values; AID 743279; hit rate 4.7% among 360,000; activity change, % at 57.5 µM; in the data active = activity change below about -50%; inconclusive = mostly about -30% to -49%; note: % is set by controls: 0 for no effect and ±100 for the full control effect
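THP-1 cells pretreated 1 hr with compounds (up to 57.5 uM final), then stimulated with LPS (250 ng/mL final) plus ATP (1.25 mM final); secreted IL-1B measured by AlphaLISA after 16 hr, decreased signal indicating inhibition.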
* hit, by the source's call; ? = inconclusive; · = not tested or not shown; [ ] = dose if it differs, or a comment. Unless noted, calls come from the whole dose curve; as a rule, active = well fitted curve in the direction sought with a large enough effect; inconclusive = small, poorly fitted or top-dose-only effect, or another doubt; inactive = no such curve, though single readings can be large; an effect the other way counts as inactive or inconclusive.

SMILES | TGFb SMAD3 inh | DT40 TDP1 CPT | DT40 TDP1 no CPT | TDP1 block | HepG2 viability | IL1B secr inh
COc1ccc(CCNC(=O)c2c(-c3ccccc3)noc2C)cc1OC | 1.6% | -27.4% | -18.9% | 0.0% | -15.6% | -1.0
Cc1cccc(NC(=O)CCc2nc3sc4c(c3c(=O)[nH]2)CCCC4)n1 | -10.9% | ? | 18.4µM* | · | 2.8% | -7.5
O=C(Nc1nnc(SCc2cc(=O)c3ccccc3[nH]2)s1)c1ccccc1 | -4.5% | 23.1µM* | 7.31µM* | 0.0% | -0.3% | ·
CC(C)C[C@@H](CN1CCC[C@H]1CN1C(=O)C(=O)NC[C@@H]1Cc1ccccc1)N1C[C@H](Cc2ccccc2)N(CCc2ccccc2)C(=O)C1=O | · | 23.1µM* | ? | · | · | -77.4*
COc1cc(C(N)=O)cc(Br)c1OCc1ccccc1 | 0.0% | ? | ? | 5.3% | -19.3% | 0.0
CCCc1cc(C(=O)N(C2CCCCC2)C2CCCCC2)no1 | -28.2% | ? | 29.1µM* | 2.5% | -25.0% | 53.6
N#C/C(=C/C=C/c1ccccc1)C(=O)Nc1ccccc1 | -6.0% | -25.0% | ? | -2.9% | -19.5% | -28.4
C[C@@]12C(=O)Nc3ccccc3C(=O)N1[C@H]1c3cc(Br)ccc3OC[C@@H]1[C@@H]2c1ccccc1 | ? | ? | ? | 1.1% | -27.5% | -4.9
O=C(O)C1CCN(C(=O)c2ccc(Cl)cc2)CC1 | -8.6% | 1.1% | 2.7% | 2.3% | 4.6% | 19.5
Cn1c(O)c(C(C#N)=C2N=c3ccccc3=N2)c2ccccc21 | -12.5% | 8.2µM* | 11.6µM* | 3.8% | -11.8% | 29.7
CSc1nn(Cc2ccc(F)cc2)c(N(C(C)=O)C(C)=O)c1S(=O)(=O)c1ccccc1 | ? | -28.8% | ? | -3.6% | -39.1% | ·
CC(C)NC(=S)N=Nc1c(O)[nH]c2ccc([N+](=O)[O-])cc12 | ? | ? | ? | 8.1% | -27.9% | 32.2
Cc1nn(C)cc1CN(C)C(=O)c1nn2c(c1Cl)NC(c1cccs1)CC2C(F)(F)F (stereo unspecified) | -3.4% | ? | 12.6µM* | 2.3% | -1.4% | 20.0
Cc1ncoc1C(=O)N1CCOc2ccc(CN3CCC(Oc4cccnc4)CC3)cc2C1 | · | 7.5% | -24.2% | · | · | ·
OC(CN1CCN(Cc2ccccc2)CC1)Cn1c2ccccc2c2ccccc21 (stereo unspecified) | ? | 23.1µM* | ? | 8.1% | -58.9% | -28.4
O=C(Nc1ccc(Cl)cn1)c1cccc(F)c1 | 3.7% | 7.31µM* | 4.61µM* | 3.9% | -38.5% | 11.1
CCCc1c(-c2ccc(F)cc2F)ncn1Cc1cccc(-c2ccccc2)c1 | · | 5.17µM* | 4.11µM* | · | · | -9.0
Cc1ccc(C(=O)CSc2cnc3ccccc3n2)cc1C | -15.2% | ? | ? | 2.2% | 6.2% | 0.0
Cn1c(CCN2CCCC2)nc2cc(NS(=O)(=O)c3ccc(Cl)cc3)ccc21 | ? | ? | ? | 2.8% | -33.8% | -85.8*
CC(NC(=O)c1c(O)nc2ccccn2c1=O)c1ccccc1 (stereo unspecified) | 9.4% | 23.1µM* | 18.4µM* | -2.0% | -16.7% | ·
CCNC(=O)C1(C)CCCN1C(=O)c1ccc(-c2ccccc2)cc1 (stereo unspecified) | -4.2% | ? | ? | · | -1.4% | 43.3
COc1ccccc1N1CCN(C(=O)c2ccc3c(=O)n(Cc4ccc5c(c4)OCO5)c(=O)[nH]c3c2)CC1 | ? | 16.4µM* | 18.4µM* | 6.9% | -15.8% | ?
Cn1cc(CN2CCN(Cc3ccccc3)CC2)c(-c2cccc(Cl)c2)n1 | ? | ? | ? | 1.2% | -28.2% | -10.4
COc1ccc(/C=C/C(=O)NCC2Cc3cc(Cl)cc(-c4ncccn4)c3O2)cc1 (stereo unspecified) | · | -5.9% | -15.4% | · | · | ·
Cc1ccc(S(=O)(=O)N(C)CC(O)Cn2c3ccccc3c3ccccc32)cc1 (stereo unspecified) | ? | ? | ? | 5.3% | -32.0% | -18.9
SMILES | TGFb SMAD3 inh | DT40 TDP1 CPT | DT40 TDP1 no CPT | TDP1 block | HepG2 viability | IL1B secr inh
O=C(Nc1ccc(F)cc1)C(Cc1ccccc1)n1cccc1 (stereo unspecified) | -11.0% | ? | ? | 1.9% | -8.0% | -9.5
Cc1cccc(N2CCN(C(=O)NC3CCCCC3)CC2C)c1 (stereo unspecified) | -0.7% | -27.5% | -7.9% | · | -9.7% | -11.9
CCOC(=O)c1c(C)[nH]c(C(=O)Cn2c(=O)c3c(ncn3CC)n(Cc3ccccc3)c2=O)c1C | 0.0% | 25.9µM* | ? | 11.7%[56.1 µM] | 9.1% | -10.0
N#C/C(=C\N1CCOCC1)c1ccccc1 | 22.7% | -5.4% | -7.7% | 1.0% | -0.7% | -14.9
O=[N+]([O-])c1cccc(-c2ccc(/C=N/NC(=S)NCc3ccco3)o2)c1 | -19.8% | 23.1µM* | 16.4µM* | · | -31.7% | -10.6
COc1ccc(-c2cc(C(F)(F)F)nc(S(C)(=O)=O)n2)cc1 | 3.55µM* | 2.59µM* | 3.26µM* | 2.9% | -100.6% | -101.5*
COc1ccc(CNC(=O)CCn2cccn2)cc1 | -3.6% | -1.2% | -7.2% | -0.9% | 11.6% | ·
Cc1cccc(CNC(=O)c2cnn(-c3ncc(C)c(-c4ccc(F)cc4)n3)c2C)n1 | · | -2.1%[9.04 µM] | -25.1% | · | · | ·
Cc1ccc(-c2c3c(=O)n(C)c(=O)n(C)c3c3n2-c2ccccc2NC3c2ccc(C)cc2O)cc1 (stereo unspecified) | 6.31µM* | 20.6µM* | 20.6µM* | 8.6% | -96.7% | ·
O=C(Nc1cccnc1Cl)C1CCCN(c2ncnc3c2nc2n3CCCCC2)C1 (stereo unspecified) | 14.5% | ? | ? | 0.5% | 1.6% | 0.0
Cc1cc(=O)[nH]c(SCC(=O)N2CCC(Cc3ccccc3)CC2)n1 | 5.6% | 2.9% | 6.1% | 2.7% | -3.4% | ?
CCN1CCN(c2ncc(C(=O)Nc3c(F)cc(F)cc3Br)c3ccccc23)CC1 | -0.2% | 14.1µM* | 15.8µM* | -7.2% | -38.6% | -11.9
COCCN(C(=O)Cn1nnc2ccccc21)C(C(=O)NC1CCCCC1)c1ccc(OC)cc1OC (stereo unspecified) | 8.2% | -4.0% | -6.6% | 5.0% | -11.5% | -11.3

Source: PubChem (National Center for Advancing Translational Sciences (NCATS))
